Assay results as given in publication PMC5540273 (PLoS ONE, 2017).

What was measured:
GRK3 = test system: T1, GRK3
T1 construct: gene ADRBK2

HASPIN = test system: T2, HASPIN
T2 construct: gene GSG2

IKK-beta = test system: T3, IKK-beta
T3 construct: gene IKBKB

IKK-epsilon = test system: T4, IKK-epsilon
T4 construct: gene IKBKE
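Note: kd values determined as follow-up on hits from a single-replicate KINOMEscan panel screen.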

Structure (SMILES): Cn1cncc1C(=O)NC1CCN(c2ccnc(Nc3ccc(F)cc3)n2)C1 (stereo not drawn) [GSK1379717]
- Kd (FLT4): > 10 µM

Structure (SMILES): CNc1nc(-c2ccc3c(N)n[nH]c3c2)cc(N2C[C@@H](C(=O)Nc3ccccc3)CC[C@H]2C)n1 [GSK2298859]
- Kd (GRK1): > 10 µM

Structure (SMILES): COC(=O)C(Cc1ccccc1)NC(=O)NC1CCN(c2ccnc(Nc3ccc(F)cc3)n2)C1 (stereo not drawn) [GSK1379714]
- Kd (GRK1): > 10 µM

Structure (SMILES): CS(=O)(=O)CCNCc1nc(-c2ccc3ncnc(Nc4ccc(OCc5ccccc5)c(Cl)c4)c3c2)cs1.Cl [GW582764]
- Kd (GRK3): > 10 µM

Structure (SMILES): CC(C)c1cc(-c2ccc3c(N)n[nH]c3c2)nc(N)n1 [GSK2250882]
- Kd (HASPIN): 0.2 µM

Structure (SMILES): COc1cccc(NC(=O)Nc2ccc(C)c(-c3ccc(C(=O)Nc4ccncc4)cc3)c2)c1 [GSK1398474]
- Kd (IKK-beta): > 10 µM

Structure (SMILES): FC(F)(F)c1ccccc1-c1cc(-c2c[nH]nc2-c2ccccn2)ccn1 [GW679396]
- Kd (IKK-epsilon): > 10 µM

Structure (SMILES): COc1ccc(Nc2nccc(N3CCC(NC(=O)C(C)c4ccc(Cl)cc4)CC3)n2)cc1 (stereo not drawn) [GSK1379812]
- Kd (IKK-epsilon): > 10 µM

Structure (SMILES): Cl.Cl.Cl.N#Cc1ccc(CCNc2nccc(-c3cccc(CN4CCNCC4)c3)n2)cc1 [GSK2137462]
- Kd (INSR): > 10 µM
